Experimental findings from PubChem BioAssay (Tox21) are described below.

Several values for one entry are separate records, joined by “and”; a condition that tells them apart may be missing. Equal values may be shown once. Values without a mark were called inactive. Inconclusive results are not listed. Activity calls are given as the source filed them. Unless noted, calls come from the whole dose curve; as a rule, active = well fitted curve in the direction sought with a large enough effect in the repeat runs; inconclusive = weak or mixed curves; inactive = no such curve, though single readings can be large; an effect the other way counts as inactive or inconclusive.

The nature of assay [1]: qHTS assay to identify small molecule antagonists of the glucocorticoid receptor (GR) signaling pathway - cell viability counter screen (AID 720693). Note: nearly all actives have a fitted effect of over 55% in size. Background: Quantitative high-throughput screening tests each substance at several concentrations.
Assay [2] in a line: qHTS assay for identifying genotoxic compounds that show differential cytotoxicity against isogenic chicken DT40 cell lines with known DNA damage response pathways - wild type cell line (AID 743012). Note: nearly all actives have a fitted effect of over 60% in size. Note: potency is the fitted concentration of half-maximal effect. Put shortly: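 CellTiter-Glo luminescence readout of viability in wild type DT40 cells after 40 h compound exposure at 37 C/5% CO2; 300 cells/well; reagent incubated 30 min at room temperature before reading.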

Assay [3] in a line: qHTS assay for identifying genotoxic compounds that show differential cytotoxicity against isogenic chicken DT40 cell lines with known DNA damage response pathways - Rev3 mutant cell line (AID 743014). Note: nearly all actives have a fitted effect of over 55% in size. Note: potency is the fitted concentration of half-maximal effect.
Assay [4] in a line: qHTS assay for identifying genotoxic compounds that show differential cytotoxicity against isogenic chicken DT40 cell lines with known DNA damage response pathways - Rad54/Ku70 mutant cell line (AID 743015). Note: nearly all actives have a fitted effect of over 60% in size. Note: potency is the fitted concentration of half-maximal effect.
A short description of assay [5]: qHTS assay to identify small molecule antagonists of the androgen receptor (AR) signaling pathway - cell viability counter screen (AID 743033; note: nearly all actives have a fitted effect of over 45% in size).
The target in assay [6] is Androgen receptor (Homo sapiens) (UniProt P10275). In words: qHTS assay to identify small molecule antagonists of the androgen receptor (AR) signaling pathway (AID 743035; active = well fitted inhibition curve with a large enough effect in the signal ratio in the repeat runs, not every such curve was filed as active; the % refers to the signal ratio). The gist of the method:
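AR-bla HEK293 reporter cells; 4 h settle at 37C/5% CO2; compound + R1881 agonist, 16 h at 37C; LiveBLAzer B/G FRET substrate 2 h RT; fluorescence intensity read. qHTS format.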

Assay [7] has the same target. In words: qHTS assay to identify small molecule agonists of the androgen receptor (AR) signaling pathway using the MDA cell line (AID 743040; note: nearly all actives have a fitted effect of over 20% in size). The gist of the method: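 Luciferase read-out, ONE-Glo, 30 min RT. Cells: MDA-kb2 AR-luc, MMTV promoter with AR and GR response elements. Compound exposure 16 h, 37C, 0% CO2, after 5 h pre-incubation. qHTS agonist mode.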
Assay [8] in a line: qHTS assay to identify small molecule antagonists of the androgen receptor (AR) signaling pathway using the MDA cell line - cell viability counter screen (AID 743041; note: nearly all actives have a fitted effect of over 45% in size). The gist of the method: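 Cytotoxicity counter screen: MDA-kb2 AR-luc cells, compound + R1881, 16 h, 37C, 0% CO2; CellTiter-Fluor added at 15.5 h, fluorescence read after 30 min.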
The target of assay [9] is Androgen receptor (Homo sapiens) (UniProt P10275). The assay can be described thus: qHTS assay to identify small molecule antagonists of the androgen receptor (AR) signaling pathway using the MDA cell line (AID 743042; note: nearly all actives have a fitted effect of over 55% in size; note: potency is the fitted concentration of half-maximal effect). The gist of the method:
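MDA-kb2 breast carcinoma cells carrying MMTV-luciferase (AR/GR responsive) were co-treated with compounds and the agonist R1881 for 16 h at 37C. Inhibition read as ONE-Glo luminescence; CellTiter-Fluor fluorescence measured in parallel for cytotoxicity.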

For assay [10] the target is unchanged. In words: qHTS assay to identify small molecule agonists of the androgen receptor (AR) signaling pathway (AID 743036; active = well fitted activation curve with a large enough effect in the signal ratio in the repeat runs, with a control signal flat, not every such curve was filed as active; the % refers to the signal ratio). The gist of the method: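 Activation was read as beta-lactamase FRET signal from LiveBLAzer B/G substrate, added for 2 h at room temperature. Before that, GeneBLAzer AR-UAS-bla GripTite (HEK293) cells had 16 h compound exposure at 37C.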
% is set by controls: 0 for no effect and ±100 for the full control effect.

Sequence of Androgen receptor (Homo sapiens) (P10275 whole entry, looked up): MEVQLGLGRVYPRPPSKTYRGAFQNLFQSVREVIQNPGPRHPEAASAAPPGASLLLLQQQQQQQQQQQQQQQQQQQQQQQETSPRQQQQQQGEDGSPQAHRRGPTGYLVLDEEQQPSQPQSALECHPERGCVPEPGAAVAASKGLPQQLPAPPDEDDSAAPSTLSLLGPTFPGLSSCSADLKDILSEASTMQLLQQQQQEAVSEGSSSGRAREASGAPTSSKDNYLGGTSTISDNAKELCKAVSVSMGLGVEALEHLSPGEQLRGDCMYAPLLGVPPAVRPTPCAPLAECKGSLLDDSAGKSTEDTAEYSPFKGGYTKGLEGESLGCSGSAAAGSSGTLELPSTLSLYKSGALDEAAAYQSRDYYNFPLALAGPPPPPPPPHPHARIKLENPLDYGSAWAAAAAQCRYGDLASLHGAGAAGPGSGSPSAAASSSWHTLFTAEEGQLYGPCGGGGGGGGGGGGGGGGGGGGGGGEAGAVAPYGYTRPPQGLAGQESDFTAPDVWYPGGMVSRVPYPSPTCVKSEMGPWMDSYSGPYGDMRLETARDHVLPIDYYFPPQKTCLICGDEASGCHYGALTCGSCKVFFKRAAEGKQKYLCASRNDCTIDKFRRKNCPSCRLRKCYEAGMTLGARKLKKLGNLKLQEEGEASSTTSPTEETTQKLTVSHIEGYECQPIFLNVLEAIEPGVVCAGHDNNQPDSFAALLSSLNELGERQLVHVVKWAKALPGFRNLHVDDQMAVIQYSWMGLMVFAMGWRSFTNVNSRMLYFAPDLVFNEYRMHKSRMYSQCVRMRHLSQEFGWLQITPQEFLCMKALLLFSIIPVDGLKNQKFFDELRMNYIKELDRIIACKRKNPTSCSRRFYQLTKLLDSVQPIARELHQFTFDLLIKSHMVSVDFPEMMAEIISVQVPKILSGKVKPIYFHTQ

Turning to `O=S(O)CO`, the result in assay [1] and in assay [6] was inactive. For the same molecule, the Potency entry in assay [2], in assay [3], in assay [4], in assay [5], in [7] and in assay [8] was “inactive” in each case. The Potency result in assay [9] was “inactive”.
`COC(=O)CC(C)=O`: in [1], the result was inactive. The Potency result in assay [2], in assay [3], in assay [4] and in assay [5] was “inactive” each time.
Consider `CC1(C)CO[C@@H](CC(=O)O)CN1`, for which the molecule was called inactive in assay [1]. The Potency result in [2], in [3], in [4] and in assay [5] was “inactive” throughout.
`O=C(O)COc1nn(Cc2ccccc2)c2ccccc12`: the result in assay [1] and in [6] was inactive. Further, the Potency entry in assay [2], in assay [3], in [4], in assay [5], in [7] and in [8] was “inactive” in each case. The Potency entry in assay [9] was “inactive”.
As to `N=C(N)c1ccc2cc(OC(=O)c3ccc(N=C(N)N)cc3)ccc2c1`, the call in assay [1] and in [10] was inactive. Besides, the Potency entry in assay [2], in [3], in assay [4], in assay [5], in assay [7] and in [8] was “inactive” throughout. The Potency result in [9] is “inactive”.
`OC(CCN1CCCCC1)(c1ccccc1)C1CC2C=CC1C2` (configuration not stated): the result in assay [1] was inactive. In addition, the Potency in assay [2] is 7.5 µM (active) and 9.44 µM (active); in assay [3] it was 15 µM (active) and 13.3 µM (active); in assay [4] it was 23.7 µM (active) and 21.1 µM (active). The Potency entry in assay [5] was “inactive”.
With `O=C(O)CN(CCOCCOCCN(CC(=O)O)CC(=O)O)CC(=O)O`, in assay [1], the result was inactive. Also, the Potency result in [2], in [3], in assay [4] and in [5] was “inactive” in each case.
Consider `CC(C)(c1ccc(O)cc1)c1ccc(O)cc1`, for which the result in assay [1] and in assay [10] was inactive. The Potency is 27.3 µM (active) in assay [2]; 67.8 µM (active) and 50.4 µM (active) in assay [3]; 49.2 µM (active) in assay [4]; 59.2 µM (active) in assay [9]. The Potency entry in [5], in assay [7] and in [8] was “inactive” each time.
With `OC1CCCCC1c1ccccc1` (configuration not stated), the outcome in assay [1] and in assay [10] was inactive. Further, the Potency result in [2], in assay [3], in assay [4], in assay [5], in assay [7] and in [9] was “inactive” in each case.
Consider `O=C(O)c1ccccc1OP(=O)(O)O`, for which, in [1], the result was inactive. Also, the Potency result in assay [2], in [3], in assay [4], in assay [5] and in assay [8] was “inactive” throughout.
Regarding `O=C(CCCN1CCC(O)(c2cccc(C(F)(F)F)c2)CC1)c1ccc(F)cc1`, the molecule was classed as inactive in [1]. In addition, the Potency was 10.6 µM (active) in assay [2], 11.9 µM (active) in assay [3] and 11.9 µM (active) in assay [4]. In addition, in [5], the Potency result is “inactive”.
Take `CCN(CC)CCNC(=O)c1cc(S(C)(=O)=O)ccc1OC`: the outcome in assay [1] was inactive. The Potency entry in [2], in assay [3] and in assay [4] was “inactive” in each case.
As to `COC(C)(C)CCCC(C)CC=O` (configuration not stated), in assay [1], the call was inactive. The Potency result in assay [2], in [3], in assay [4], in assay [5] and in assay [8] was “inactive” in each case.
As for `CC(C)NCC(O)c1ccc(NS(C)(=O)=O)cc1` (configuration not stated), in [1], the molecule was called inactive. For the same molecule, the Potency entry in assay [2], in assay [3], in assay [4], in assay [5] and in assay [8] was “inactive” each time.
`C[C@@H]1CCN(C(=O)[C@H](CCCN=C(N)N)NS(=O)(=O)c2cccc3c2NC[C@H](C)C3)[C@@H](C(=O)O)C1`: the outcome in [1] was inactive. Further, the Potency entry in [2], in assay [3], in assay [4], in [5] and in assay [8] was “inactive” each time.
Turning to `CC(C)(C)NCCNC(C)(C)C`, in [1], the call was inactive. Moreover, the Potency result in assay [2], in assay [3], in [4], in assay [5] and in assay [8] was “inactive” throughout.
On to `Nc1cc(=O)[nH]c(N)n1`, for which the molecule was classed as inactive in assay [1]. Moreover, the Potency result in assay [2], in [3], in [4], in [5] and in assay [8] was “inactive” in each case.
On to `CC(C)CNCC(C)C`, for which, in assay [1], the result was inactive. In addition, the Potency result in assay [2], in assay [3], in assay [4], in [5] and in assay [8] was “inactive” throughout.
With `COC(=O)c1ccc(C)cc1C1=NC(C)(C(C)C)C(=O)N1` (configuration not stated), the outcome in assay [1] was inactive. The Potency entry in assay [2], in [3], in assay [4], in assay [5] and in assay [8] was “inactive” in each case.
In the case of `c1cnc(N2CCN(Cc3ccc4c(c3)OCO4)CC2)nc1`, the molecule was classed as inactive in [1]. Moreover, the Potency result in assay [2], in assay [3], in [4], in assay [5] and in assay [8] was “inactive” throughout.
Consider `CN1C(=O)N(C)C(O)C1O` (configuration not stated), for which the call in assay [1] was inactive. Further, the Potency result in assay [2], in assay [3], in assay [4], in [5] and in [8] was “inactive” throughout.
With `CCO[Si](CCC1CCC2OC2C1)(OCC)OCC` (configuration not stated), the molecule was classed as inactive in assay [1]. Also, the Potency entry in assay [2], in assay [3], in assay [4], in assay [5] and in assay [8] was “inactive” in each case.
`C1OCOCO1`: the result in assay [1] was inactive. For the same molecule, the Potency entry in assay [2], in assay [3], in assay [4], in [5] and in assay [8] was “inactive” in each case.
Consider `CCCCOCCOCCOCCCC`, for which, in assay [1], the molecule was classed as inactive. In addition, the Potency entry in assay [2], in assay [3], in [4], in assay [5] and in [8] was “inactive” each time.
`O=[N+]([O-])c1ccc(F)cc1F`: the molecule was classed as inactive in assay [1]. Moreover, the Potency result in assay [2], in assay [3], in [4], in assay [5] and in [8] was “inactive” in each case.
As for `CCC(C)S` (configuration not stated), the viability change, negative = cytotoxic in assay [1] was -1.32% [at 3.15 µM]; in assay [8] it was 8.95% [at 3.79 µM]. Moreover, the activity change, negative = cytotoxicity is 25.1% [at 3.82 µM] in [2], 19.5% [at 3.83 µM] in [4] and 6.76% [at 3.15 µM] in assay [5]. Further, in assay [3], the activity, negative = cytotoxicity was -7.66% [at 3.82 µM].
Turning to `Cc1ccc(C#N)cc1`, the call in [1] was inactive. Besides, the Potency entry in assay [2], in assay [3], in [4], in assay [5] and in assay [8] was “inactive” in each case.
For the molecule `Cc1ccc(Cl)cc1Cl`, the molecule was classed as inactive in assay [1]. For the same molecule, the Potency result in assay [2], in [3], in assay [4], in [5] and in [8] was “inactive” each time.
As for `CCN1CCC[C@H]1CNC(=O)c1c(O)c(Cl)cc(Cl)c1OC`, in [1], the call was inactive. The Potency result in [2], in assay [3], in [4], in assay [5] and in assay [8] was “inactive” each time.
On to `O=C(O)CCCc1ccccc1`, for which the molecule was called inactive in assay [1]. For the same molecule, the Potency entry in assay [2], in assay [3], in assay [4], in [5] and in assay [8] was “inactive” in each case.
